Test: HepG2 liver cancer cell viability effects, profiling panel, resazurin fluorescence, 24 h, PK04 Diversity Set (AID 1172); also: test concentration not given here
Conditions: higher = more signal

SMILES	z-score
CN(C)CCCNC(=O)[C@@H]1c2ccccc2C(=O)N(Cc2ccccc2)[C@H]1c1ccc(CO)cc1	-0.309
COc1ccc([Si](C)(C)[C@H]2[C@H](CC(=O)N3CCC[C@H]3CO)O[C@@]3(C(=O)N(Cc4cccc(N5C(=O)COc6ccccc65)c4)c4ccccc43)[C@@H]2C)cc1	-0.58
C=CC[C@]1(C(=O)NCc2ccccc2)N=C(c2ccc(OCCCO)cc2)O[C@H]1c1ccccc1	0.527
COC(=O)[C@@]1(Cc2ccc(F)cc2)[C@H]2c3cc(C(=O)N(C)C)n(Cc4ccc(OC)c(OC)c4)c3C[C@H]2CN1C(=O)c1ccccc1	-1.05
O=C(CS)NCCCCCNC(=O)[C@H]1C[C@H]2C(=O)N3CCC[C@H]3C(=O)N2[C@H]1c1cccc(OCCO)c1	0.0716
Cn1cccc1C(O)C1C=CC2C(=O)NC(=O)C2N1Nc1ccccn1 (stereo unspecified)	-1.49
O=C1O[C@@H](c2ccccc2)[C@@H](c2ccccc2)N2[C@@H](c3ccc(OCCO)cc3)[C@]3(C(=O)Nc4ccccc43)[C@@H](C(=O)N3CCN(c4ncccn4)CC3)[C@H]12	-0.18
COC(=O)c1c(CC[C@@H](CO)NC(=O)N[C@H](Cc2ccccc2)Cn2cc(-c3ccccc3N)nn2)oc(C(C)=O)c1C(=O)OC	-0.601
COC(=O)[C@@H]1N=C(c2ccc(OCCCO)cc2)O[C@@H]1c1ccccc1N=[N+]=[N-]	1.92
CCOC(=O)C1=CC[C@H]2C(=O)N(CC)C(=O)[C@@H]12	0.507
C=C(/C(=C/C[C@H](OC(C)=O)c1ccc(OCCO)cc1)c1cnc2ccccc2c1)C(C)C	1.93
N#Cc1ccc(NN2C(C(O)c3cc(C(F)(F)F)cc(C(F)(F)F)c3)C=CC3C(=O)N(c4ccccc4)C(=O)C32)cc1 (stereo unspecified)	-1.75
COCCOC(=O)N1C(=O)[C@@]2(c3cc(C#CCNC(N)=O)ccc31)[C@H](c1ccccc1OCCO)N1[C@H](c3ccccc3)[C@H](c3ccccc3)OC(=O)[C@H]1[C@@H]2C(=O)N1CCN(c2ncccn2)CC1	-0.0783
CC(C)[Si]1(C(C)C)O[C@@H](c2ccccc2)c2cc(C3CC3)nc(-c3ccccc3)c21	0.972
COc1ccc([Si](C)(C)[C@@H]2[C@@H](CC(=O)N3CCC[C@H]3CO)O[C@]3(C(=O)N(Cc4cccc(N5CCC5=O)c4)c4ccccc43)[C@H]2C)cc1	-1.1
CN(C)c1ccc(C(O)C2C=CC3C(=O)N(c4ccccc4)C(=O)C3N2Nc2ccccc2F)cc1 (stereo unspecified)	-0.268
CCCCCN1CC=CC23O[C@@H]4C=CCOC(=O)[C@@H]4[C@H]2C(=O)N(CCCCCCO)[C@@H]3C1=O (stereo partly specified)	0.547
CC(C)(C)OC(=O)CC[C@]1(C(N)=O)COC(c2ccc(OCCCO)cc2)=N1	-0.722

SMILES	z-score
CC(C)(C)OC(=O)CC[C@]1(C(=O)NCc2ccccc2)N=C(c2ccc(OCCCO)cc2)O[C@H]1c1ccccc1	0.461
COc1ccc(CCNC(=O)[C@@H]2c3ccccc3C(=O)N(c3ccc(C)cn3)[C@H]2c2ccc(CO)cc2)cc1	0.594
CC1CC/C=C\[C@H]2OC34C=CCN(Cn5nnc6ccccc65)C(=O)[C@H]3N(CCO)C(=O)[C@@H]4C2C(=O)O1 (stereo partly specified)	0.831
C[N+](C)(C)CCCCCCNC(=O)[C@@H]1C[C@@H]2C(=O)N3CCC[C@H]3C(=O)N2[C@@H]1c1cccc(OCCO)c1	2.14
CN1C(=O)[C@@]2(CCC(=O)OC(C)(C)C)N=C(c3ccc(OCCCO)cc3)O[C@H]2c2ccccc21	0.761
COCC1=C2[C@@H](CCc3ccccc3)OB(O)C[C@@H]2n2c(=O)n(-c3ccccc3)c(=O)n2C1	0.0883
CCCCC(=C=CC[C@H](O)c1ccccc1OCCO)C[C@H](O)COCc1ccccc1	-0.325
COCCOC(=O)N1C(=O)[C@@]2(c3cc(C#CCNC(N)=O)ccc31)[C@H](c1ccc(O)cc1)N1[C@H](c3ccccc3)[C@H](c3ccccc3)OC(=O)[C@H]1[C@@H]2C(=O)N1CCCCCCC1	-0.0455
CC(C)NC(=O)[C@@H]1c2ccccc2C(=O)N(CC23CC4CC(CC(C4)C2)C3)[C@H]1c1ccc(CO)cc1	0.64
CCCC[C@@H]1C[C@H]1[C@@H](NS(=O)(=O)c1cccc2cccnc12)c1ccc(-c2ccccc2)cc1	-0.279
CC(C)N1CC=CC23O[C@@H]4C=CCCOC(=O)C4[C@H]2C(=O)N(CCCCCCO)[C@@H]3C1=O (stereo partly specified)	0.973
CC(C)=C1C(=O)C(c2ccccc2)=C2CN3C(=O)N(CCc4ccccc4)C(=O)[C@]3(Cc3ccc(F)cc3)[C@H]21	-1.22
CO[C@H]1O[C@H](CO)[C@@H](OC(=O)Nc2ccc(C#N)cc2)[C@H](OC(=O)c2cc3ccccc3[nH]2)[C@H]1OC(=O)c1cc2ccccc2[nH]1	-0.115
[N-]=[N+]=NCc1ccccc1[C@@H]1OC(c2ccc(OCCCO)cc2)=N[C@]1(Cc1ccccc1)C(=O)N1CCOCC1	-0.85
CC(C)c1ccc(NN2C(C(O)c3ccc4c(c3)OCO4)C=CC3C(=O)N(c4ccccc4)C(=O)C32)cc1 (stereo unspecified)	-1.13
COCC(=C=CC[C@@H](O)c1ccccc1OCCO)CCO	0.721
CC(C)OC(=O)C=C1C[C@@H](c2ccc(C#N)cc2)O[C@@H](c2ccc(C#N)cc2)O1	-0.389
CC(C)(C)N1CC=CC23O[C@@H]4C=CCCOC(=O)C4[C@H]2C(=O)N(CCCCCO)[C@@H]3C1=O (stereo partly specified)	-0.214

— PubChem BioAssay
